# Laboratory results as given in PubChem BioAssay AID2284360 (EPA ToxCast).
# Inconclusive results are not listed. Calls of active or inactive are those of the source. Rule for the calls: active = hit-call score of the fitted dose curve at least 0.9, where 1 is the maximum; inconclusive = response in the unintended direction; inactive = score below 0.9.
# Test: ATG_M_19_EcoTox2: Attagene TRANS-FACTORIAL EcoTox-2 HepG2 Assay for M19 Transcription Factor (Internal Marker)
# Experimental: ATG_EcoTox2 is a cell-based, multiplexed assay created by modifying the existing Attagene TRANS-FACTORIAL system to include a panel of nuclear receptors from some or all the following species: human (Homo sapiens), african clawed frog (Xenopus laevis), rainbow trout (Oncorhynchus mykiss), japanese medaka (Oryzias latipes), and zebrafish (Danio rerio). The ECOTOX2-FACTORIAL format uses HepG2, a human liver cell line, with measurements taken at 24 hours after chemical dosing in a 24-well plate. ATG_M_19_EcoTox2 is one of 29 assay components calculated in the ATG_EcoTox2 assay. It is designed to make measurements of mRNA induction, a form of inducible reporter, as detected with fluorescence intensity signals by Reverse transcription polymerase chain reaction (RT-PCR) and Capillary electrophoresis technology.The assay endpoint ATG_M_19_EcoTox2 was analyzed in the positive analysis fitting direction relative to DMSO as the negative control and baseline of activity. Using a type of inducible reporter, measures of mRNA for gain-of-signal activity can be used to understand the background control at the transcription factor-level as they relate to the gene. Furthermore, this assay endpoint can be referred to as a secondary readout, because this assay has produced multiple assay endpoints where this one serves a background control function. […]
# Human liver HepG2 cells are transiently transfected with multiple reporter transcription units (MRTUs) in 6-well plates using FuGene 6 reagent (Roche; 3 ml FuGene/1 mg DNA). […] A major difference between the CIS and TRANS system is that in CIS activities of endogenous TFs are measured, whereas the TRANS assay evaluates changes in activities of exogenous, chimeric NR-Gal4 proteins. […] The fragments were purified using Qiaquick PCR columns (Qiagen), analyzed on an ABI 3130xL genetic analyzer (Applied Biosystems) with peak positions identified by using a set of X-rhodamine (ROX)-labeled MapMarker1000 molecular weight standards (BioVentures). […]
row,SMILES,outcome
1,CCCCOCN(C(=O)CCl)c1c(CC)cccc1CC,inactive
2,[Cl][Sn]([c]1ccccc1)([c]1ccccc1)[c]1ccccc1,inactive
3,O=S(=O)(O)C(F)(F)C(F)(F)C(F)(F)C(F)(F)C(F)(F)C(F)(F)F,inactive
